Consider 48 molecules from PubChem BioAssay AID1508625 (Wald Lab, School of Medicine, Case Western Reserve …, 2021).

The assay in a line: enhancers of NK cell killing of ovarian tumor cells, primary screen, imaging, OVCAR3, primary NK cells, calcein-AM imaging (AID 1508625).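 Further: compound given to NK cells 16 h before adding targets at 1.5 to 1 ratio.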 Conditions: OVCAR3 lysis by primary NK cells, at 5 µM; z-score: measured here: robust Z-score, single-point normalisation.

For the molecule `CC1(C)CC(c2csc(N)n2)CCO1` (stereo unspecified), the corrected activity, negative = more killing was -2.99% and the z-score is -1.14.
For `O=C(NCC1CCCO1)c1ccc(COc2ccc(Cl)cc2)cc1` (stereo unspecified), in that order: -2.84% and -1.58.
Regarding `CCC(=O)c1ccc(OCC(=O)O)c(OC)c1`, the corrected activity, negative = more killing is -0.458% and the z-score is -0.171.
For the molecule `COc1ccc(C)cc1NC(=O)c1sc2nc(C)nc(N3CCCCC3C)c2c1C` (stereo unspecified), the corrected activity, negative = more killing is -3.27% and the z-score is -1.75.
Taken in the same sequence, the figures for `CCCCNCC(=O)Nc1ccc(Br)cc1` were -5.05% and -1.88.
For `COc1ccc(-c2cc(C(=O)NN=Cc3ccncc3)[nH]n2)cc1`, in that order: 2.36% and 1.03.
Taken in the same sequence, the figures for `Cc1cc(-n2c(N)c(C(N)=O)sc2=S)ccc1Cl` were -4.14% and -1.1.
`CC(C)C(CC(=O)O)NS(=O)(=O)c1ccc(F)cc1` (stereo unspecified): the corrected activity, negative = more killing was -3.43% and the z-score is -0.924.
In the case of `Cc1cc(C)c(S(=O)(=O)NCc2ccc(C(=O)NCCc3ccc(Cl)cc3)cc2)c(C)c1`, the corrected activity, negative = more killing is -5.64% and the z-score was -1.38.
Taken in the same sequence, the figures for `O=C(NCc1cccc(Cl)c1)c1ccc2c(=O)n(Cc3cccc(Br)c3)c(=S)[nH]c2c1` were -6.41% and -2.04.
Taken in the same sequence, the figures for `COc1ccc2cc3cc(C(=O)NCCCN4CCN(Cc5ccccc5)CC4)oc3nc2c1` were -0.58% and -0.142.
Consider `O=[N+]([O-])c1ccc(OCc2ccc(Br)cc2)cc1`, for which the corrected activity, negative = more killing is -1.79% and the z-score was -0.994.
Taken in the same sequence, the figures for `CC1CCN(CCCCCOc2ccccc2Br)CC1` were -0.201% and -0.0828.
Taken in the same sequence, the figures for `O=C(NC(=S)NN1CCOCC1)c1ccc(Br)cc1` were -1.04% and -0.33.
Consider `COc1cc(OC)c(CN2CCN3CCCC3C2C)cc1Br` (stereo unspecified), for which the corrected activity, negative = more killing was -2.76% and the z-score was -1.21.
For `Cc1ccc(C)c(C(=O)COC(=O)CNS(=O)(=O)c2ccccc2)c1`, the corrected activity, negative = more killing was -1.55% and the z-score was -0.589.
Taken in the same sequence, the figures for `COc1ccc(CNCC2OCCc3ccccc32)cc1OC` (stereo unspecified) were -5.1% and -1.95.
Taken in the same sequence, the figures for `O=C1C(=O)N(CCO)C(c2ccc(Br)cc2)C1=C(O)c1ccccc1` (stereo unspecified) were -2.24% and -0.856.
Taken in the same sequence, the figures for `COc1cc(OC)c(OC)cc1CN1CCN(C(=O)c2ccncc2)CC1` were -2.22% and -0.992.
Turning to `COC(=O)c1cc(NC(=O)c2cc3nc(-c4ccc(Cl)cc4)cc(C(F)(F)F)n3n2)cc(C(=O)OC)c1`, the corrected activity, negative = more killing is -8% and the z-score is -2.54.
Taken in the same sequence, the figures for `CC(C)(C)C1CCC(=O)C(C2(O)C(=O)Nc3ccc(Br)cc32)C1` (stereo unspecified) were -3.34% and -0.998.
Taken in the same sequence, the figures for `Cc1cc(OCCN2CCCCCC2)ccc1[N+](=O)[O-]` were -3.28% and -1.82.
For `CN(C)CCSc1nnnn1-c1ccccc1`, in that order: -4.18% and -1.86.
On to `CC(=O)Nc1cccc(N=Cc2cc(Cc3ccccc3)cc([N+](=O)[O-])c2O)c1`, for which the corrected activity, negative = more killing was -1.97% and the z-score was -0.698.
Taken in the same sequence, the figures for `CCOCCCNC(=O)c1ccc(N2CCCC2=O)cc1` were -4.67% and -1.26.
For `COc1ccc(C2NC(=O)c3c(sc4c3CCCC4)N2)cc1OC` (stereo unspecified), in that order: -2.78% and -1.1.
For `Cc1ccc(Cn2c3[n+](c4ccccc42)CC(O)CS3)cc1` (stereo unspecified), in that order: -3% and -1.55.
As to `CC1(C(=O)NCC2CCCO2)CCC(=O)N1CCc1ccccc1` (stereo unspecified), the corrected activity, negative = more killing was -6.77% and the z-score was -1.92.
As for `CC(C)Oc1ccc(CNC2CCOC(C)(C)C2)cc1` (stereo unspecified), the corrected activity, negative = more killing is -3.04% and the z-score is -1.2.
For `CCc1ccc(-c2nc3ccccc3c(C(=O)O)c2C)cc1`, in that order: -3.44% and -1.41.
In the case of `O=C(O)CN1C(=O)c2ccc(C(=O)O)cc2C1=O`, the corrected activity, negative = more killing is -5.22% and the z-score is -1.62.
For `COCCCNCCOc1c(Cl)cc(C)cc1Br`, in that order: -4.25% and -1.58.
Taken in the same sequence, the figures for `COC(=O)c1ccc(NC(=O)CN2CCN(CC#N)CC2)cc1` were -5.45% and -2.05.
Taken in the same sequence, the figures for `COc1ccc(OC)c(NC(=O)CSc2nc3c([nH]c4ccccc43)c(=O)n2C)c1` were -8.66% and -2.15.
Consider `COc1cc(C)c(NC(=O)c2ccccc2I)cc1C(C)C`, for which the corrected activity, negative = more killing is -3.4% and the z-score was -1.89.
For `C=CCNC(=O)c1ccc2snnc2c1`, in that order: -1.6% and -0.478.
Taken in the same sequence, the figures for `CSC1CCCCC1(O)CSc1nc2ccccc2o1` (stereo unspecified) were -4.44% and -1.67.
For `CCc1ccc(-n2c(C)nc3cc(C(=O)NCc4cccnc4)ccc32)cc1`, in that order: -5.32% and -1.43.
In the case of `O=C(Nc1nc2ccccc2s1)C(=O)Nc1nc2ccccc2s1`, the corrected activity, negative = more killing is 0.998% and the z-score is 0.309.
For `Nc1cc(OC(=O)c2cccs2)nn1S(=O)(=O)c1ccccc1`, in that order: -4.31% and -1.37.
For `O=C(C=Cc1ccc([N+](=O)[O-])cc1)NC(=S)NN1CCOCC1`, in that order: -5.28% and -1.68.
In the case of `Cc1ccc(C2C(=C(O)c3ccc(Cl)cc3)C(=O)C(=O)N2CCCn2ccnc2)cc1` (stereo unspecified), the corrected activity, negative = more killing was -3.13% and the z-score was -1.2.
For `O=c1c2cn[nH]c2nc(SCc2ccccc2F)n1-c1ccc(Oc2ccccc2)cc1`, in that order: -0.689% and -0.251.
Take `COc1cc2c(cc1NC(=O)C(C)c1ccc([N+](=O)[O-])cc1)oc1ccccc12` (stereo unspecified): the corrected activity, negative = more killing was -2.25% and the z-score is -1.25.
For `COC(=O)CCC(=O)NNC(=O)c1ccc(Br)cc1`, in that order: -3.77% and -1.49.
For `Cc1c(C(=O)O)oc2ccc(S(=O)(=O)N3CCOCC3)cc12`, in that order: -2.57% and -0.692.
As for `CCOc1ccc(N2CC(C(=O)Nc3cc(C)ccn3)CC2=O)cc1` (stereo unspecified), the corrected activity, negative = more killing was -3.29% and the z-score is -1.23.
For `CCC(SC1=NCCS1)C(=O)Nc1ccc(S(N)(=O)=O)cc1` (stereo unspecified), in that order: -2.81% and -1.06.
